Inconclusive results are not listed. Calls of active or inactive are those of the source. Unless noted, calls come from the whole dose curve; as a rule, active = well fitted curve in the direction sought with a large enough effect in the repeat runs; inconclusive = weak or mixed curves; inactive = no such curve, though single readings can be large; an effect the other way counts as inactive or inconclusive.
Legend:
[1] = qHTS assay to identify small molecule agonists of the sonic hedgehog signaling (Shh) pathway (AID 1259368; calls by dose curve;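 note: NIH/3T3-derived 3T3Gli1-Luc cells carrying a stable Gli1-driven firefly luciferase reporter; series mostly up to about 92 µM; nearly all actives have a fitted effect of over 15% in size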)
Method in brief: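 3T3Gli1-Luc (NIH/3T3 clone, stable Gli1-Luc); 4 hr pre-incubation, then cpd in DMSO 24 hr, 37 C/5% CO2; luciferase reagent 30 min RT; luminescence.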

[2] = qHTS assay to identify small molecule antagonists of the sonic hedgehog signaling (Shh) pathway (AID 1259369; calls by dose curve; note: nearly all actives have a fitted effect of over 45% in size)
Method in brief: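 3T3Gli1-Luc, conditioned-medium-stimulated, 24hr cpd, 37C/5% CO2; Gli1-driven firefly Luc luminescence after 30min RT with luciferase reagent. Cells plated 4hr before cpd.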

[3] = qHTS assay to identify small molecule agonists of the androgen receptor (AR) signaling pathway in the presence of an antagonist - cell viability counter screen (AID 1259379);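 note: MDA-kb2 human breast cancer cells carrying an MMTV luciferase reporter; series mostly up to about 92 µM; nearly all actives have a fitted effect of over 25% in size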
Method in brief: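 Cells: MDA-kb2 (MMTV-luc, AR and GR elements), 3,000/well, 5 hr settle. Added: nilutamide 3.0uM final, then compounds (15 conc.). Incubation: 16 hr, 37C, no CO2. Read-out: CellTiter-Fluor, 1 hr, fluorescence.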

[4] = qHTS assay to identify small molecule agonists of the estrogen receptor beta (ER-beta) signaling pathway - cell viability counter screen (AID 1259380); note: nearly all actives have a fitted effect of over 30% in size
Method in brief: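 HEK293T ER-beta-UAS-bla; 2% CS-FBS; 6 hr pre-plate, 16 hr cpd at 37C/5% CO2; LiveBLAzer read first, then CellTiter-Glo 30 min RT, luminescence.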

[5] = qHTS assay to identify small molecule antagonists of the estrogen receptor beta (ER-beta) signaling pathway - cell viability counter screen (AID 1259382);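 note: HEK293T cells carrying ER-beta-UAS-bla reporter stimulated with estradiol; series mostly up to about 92 µM; nearly all actives have a fitted effect of over 55% in size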
Method in brief: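 Cells: ER-beta-UAS-bla HEK293T, 2,000/well, 2% CS-FBS, 6 hr settle. Cpd + E2 (1nM final), 16 hr, 37C/5% CO2. Bla FRET substrate 2 hr RT, then CellTiter-Glo 30 min RT, luminescence.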

[6] = molecular target: Estrogen receptor (Homo sapiens) (UniProt P03372); experiment: qHTS assay to identify small molecule agonists of the estrogen receptor alpha (ER-alpha) signaling pathway in the presence of an antagonist (AID 1259383; calls by dose curve; note: top concentration of the series differs between compounds; nearly all actives have a fitted effect of over 15% in size)
Chain of Estrogen receptor (Homo sapiens) (P03372 whole entry, looked up): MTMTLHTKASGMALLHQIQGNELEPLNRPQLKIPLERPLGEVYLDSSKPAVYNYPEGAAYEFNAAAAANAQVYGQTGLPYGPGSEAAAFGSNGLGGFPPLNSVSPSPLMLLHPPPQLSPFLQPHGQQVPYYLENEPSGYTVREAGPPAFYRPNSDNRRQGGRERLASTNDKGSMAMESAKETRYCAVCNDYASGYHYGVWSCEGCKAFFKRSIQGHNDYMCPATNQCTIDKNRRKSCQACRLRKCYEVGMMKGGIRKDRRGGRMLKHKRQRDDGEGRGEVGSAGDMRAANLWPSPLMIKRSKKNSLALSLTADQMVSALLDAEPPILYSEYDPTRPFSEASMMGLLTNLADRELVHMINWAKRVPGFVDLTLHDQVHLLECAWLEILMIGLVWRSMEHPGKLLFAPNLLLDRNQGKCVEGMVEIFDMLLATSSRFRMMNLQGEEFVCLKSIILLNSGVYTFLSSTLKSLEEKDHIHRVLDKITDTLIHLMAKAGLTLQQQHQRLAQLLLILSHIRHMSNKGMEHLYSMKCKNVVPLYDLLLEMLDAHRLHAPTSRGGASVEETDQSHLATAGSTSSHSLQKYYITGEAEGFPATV
Method in brief: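 VM7Luc4E2, endog. ER-alpha + 4×ERE-luc; charcoal-stripped FBS, phenol red-free, 5 d; 24hr plating; +10.0nM ICI-182,780 (final); cpds 15 conc, 22hr, 37C/5% CO2; ONE-Glo luminescence.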

[7] = qHTS assay to identify small molecule agonists or antagonists of the thyroid stimulating hormone receptor (TSHR) signaling pathway - wild type cell line counter screen (AID 1259384; calls by dose curve)
Method in brief: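 Wild-type Hek293 cells, 800/well, 18 h at 37C, then compound with Ro20-1724 for 30 min RT. cAMP by HTRF (cAMP-d2/anti-cAMP cryptate), 1 h RT, fluorescence read. 15 concentrations, triplicates.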

[8] = molecular target: Thyrotropin receptor (Homo sapiens) (UniProt P16473); experiment: qHTS assay to identify small molecule antagonists of the thyroid stimulating hormone receptor (TSHR) signaling pathway (AID 1259385; calls by dose curve; note: nearly all actives have a fitted effect of over 20% in size)
Chain of Thyrotropin receptor (Homo sapiens) (P16473 whole entry, looked up): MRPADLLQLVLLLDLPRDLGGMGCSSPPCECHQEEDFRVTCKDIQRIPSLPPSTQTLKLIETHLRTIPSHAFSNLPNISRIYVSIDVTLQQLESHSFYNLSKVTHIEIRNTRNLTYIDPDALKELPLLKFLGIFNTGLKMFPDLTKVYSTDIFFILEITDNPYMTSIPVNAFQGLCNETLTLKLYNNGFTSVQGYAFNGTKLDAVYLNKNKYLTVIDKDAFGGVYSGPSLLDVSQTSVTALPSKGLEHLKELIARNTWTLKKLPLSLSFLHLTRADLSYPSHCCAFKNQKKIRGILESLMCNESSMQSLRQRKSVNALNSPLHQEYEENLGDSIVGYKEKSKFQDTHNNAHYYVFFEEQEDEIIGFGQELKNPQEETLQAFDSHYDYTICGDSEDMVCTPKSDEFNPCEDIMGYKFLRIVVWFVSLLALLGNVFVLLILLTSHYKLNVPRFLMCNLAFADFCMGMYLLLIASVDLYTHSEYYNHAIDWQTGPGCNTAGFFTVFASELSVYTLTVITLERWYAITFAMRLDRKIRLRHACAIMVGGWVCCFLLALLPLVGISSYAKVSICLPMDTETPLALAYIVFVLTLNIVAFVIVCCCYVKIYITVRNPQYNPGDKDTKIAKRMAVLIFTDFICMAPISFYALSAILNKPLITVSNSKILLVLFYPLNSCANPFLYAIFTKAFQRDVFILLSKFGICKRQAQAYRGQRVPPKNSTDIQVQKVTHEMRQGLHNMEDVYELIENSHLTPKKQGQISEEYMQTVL
Method in brief: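 TSHR-HEK293 cells (800/well) plated 18 h, then compounds with Ro20-1724 and TSH at 1.5 ng/mL final, 30 min at room temperature. cAMP quantified by HTRF (cAMP-d2/anti-cAMP-cryptate, 1 h); 15 concentrations in triplicate.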

[9] = qHTS assay to identify small molecule agonists of the estrogen receptor alpha (ER-alpha) signaling pathway in the presence of an antagonist - cell viability counter screen (AID 1259386);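 note: series mostly up to about 92 µM; cells exposed to compounds for 22 h at 37 °C before the viability read; nearly all actives have a fitted effect of over 30% in size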
Method in brief: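 VM7Luc4E2, stripped-serum pre-culture 5 d; 24hr plating; +ICI-182,780 10.0nM final; cpds 15 conc, 22hr, 37C/5% CO2; CellTiter-Fluor added at 21hr, fluorescence 1hr later.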

[10] = molecular target: Progesterone receptor (Homo sapiens) (UniProt P06401); experiment: qHTS assay to identify small molecule agonists of the progesterone receptor (PR) signaling pathway (AID 1346784; calls by dose curve; note: nearly all actives have a fitted effect of over 30% in size)
Chain of Progesterone receptor (Homo sapiens) (P06401 whole entry, looked up): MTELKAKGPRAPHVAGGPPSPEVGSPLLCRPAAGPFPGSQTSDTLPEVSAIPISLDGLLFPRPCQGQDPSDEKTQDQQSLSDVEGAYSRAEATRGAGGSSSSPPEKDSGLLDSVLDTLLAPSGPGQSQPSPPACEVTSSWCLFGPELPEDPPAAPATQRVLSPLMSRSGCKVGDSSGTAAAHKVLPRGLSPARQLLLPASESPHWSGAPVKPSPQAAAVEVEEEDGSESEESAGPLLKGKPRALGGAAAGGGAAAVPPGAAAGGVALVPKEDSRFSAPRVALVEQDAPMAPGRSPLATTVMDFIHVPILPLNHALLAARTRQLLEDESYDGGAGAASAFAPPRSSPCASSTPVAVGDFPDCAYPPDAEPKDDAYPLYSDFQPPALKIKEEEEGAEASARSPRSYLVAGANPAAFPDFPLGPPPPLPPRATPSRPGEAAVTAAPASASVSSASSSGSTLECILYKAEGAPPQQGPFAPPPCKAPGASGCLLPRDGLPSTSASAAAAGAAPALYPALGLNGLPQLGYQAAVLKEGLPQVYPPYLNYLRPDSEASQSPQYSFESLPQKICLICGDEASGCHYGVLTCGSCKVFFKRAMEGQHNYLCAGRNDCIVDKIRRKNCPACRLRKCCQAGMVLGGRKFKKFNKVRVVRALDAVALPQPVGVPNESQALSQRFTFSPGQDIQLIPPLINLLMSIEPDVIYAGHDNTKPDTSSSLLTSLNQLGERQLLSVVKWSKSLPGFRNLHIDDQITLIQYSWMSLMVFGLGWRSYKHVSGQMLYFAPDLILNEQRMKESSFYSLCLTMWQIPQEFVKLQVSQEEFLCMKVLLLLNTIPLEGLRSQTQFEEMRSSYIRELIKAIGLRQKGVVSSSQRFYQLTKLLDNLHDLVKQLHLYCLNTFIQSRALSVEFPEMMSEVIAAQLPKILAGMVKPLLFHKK
Method in brief: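 Using charcoal-stripped serum (2%) to limit endogenous steroids, PR-UAS-bla HEK 293T cells received compounds for 16 hr at 37C after 6 hr plating; beta-lactamase FRET fluorescence was recorded following 2 hr substrate loading at room temperature.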

[11] = molecular target: Progesterone receptor (Homo sapiens) (UniProt P06401); experiment: qHTS assay to identify small molecule antagonists of the progesterone receptor (PR) signaling pathway (AID 1346795; active = well fitted inhibition curve with a large enough effect in the signal ratio in the repeat runs, not every such curve was filed as active; the % refers to the signal ratio)
Method in brief: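 Inhibition of R5020-induced (1 nM final) beta-lactamase reporter signal in PR-UAS-bla HEK293T cells was scored by FRET fluorescence after overnight (16 hr) compound treatment.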

[12] = qHTS assay to identify small molecule antagonists of the progesterone receptor (PR) signaling pathway - cell viability counter screen (AID 1346798); note: series mostly up to about 92 µM; nearly all actives have a fitted effect of over 50% in size
Method in brief: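 ATP content as viability readout: CellTiter-Glo luminescence, 30 min room temperature, in PR-UAS-bla HEK293T cells after 16 hr compound/R5020 treatment at 37C and 5% CO2.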

[13] = qHTS assay to identify small molecule agonists of the progesterone receptor (PR) signaling pathway - cell viability counter screen (AID 1346799; calls by dose curve; note: nearly all actives have a fitted effect of over 45% in size)
Method in brief: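 Cytotoxicity in PR-bla HEK293T cells: 16 h compound, 37C; CellTiter-Glo added post-FRET read; luminescence after 30 min RT.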

[14] = qHTS assay to identify small molecule antagonists of the TGF-beta/Smad signaling pathway - cell viability counter screen (AID 1346824); note: nearly all actives have a fitted effect of over 50% in size
Method in brief: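 SBE-bla HEK 293T cells, incubated overnight, then compound plus 0.25 ng/mL TGF-beta1 (stock added) for 5 hr at 37 C. Viability was read in the same wells by CellTiter-Glo luminescence after 30 min at room temperature.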

[15] = qHTS assay to identify small molecule agonists of the TGF-beta/Smad signaling pathway - cell viability counter screen (AID 1346829); note: top concentration of the series differs between compounds; nearly all actives have a fitted effect of over 45% in size
Method in brief: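 CellTiter-Glo luminescence readout; SBE-bla HEK 293T cells, overnight plating, compound 5 hr at 37 C/5% CO2, then bla substrate 2 hr RT, then CellTiter-Glo 30 min RT.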

[16] = qHTS assay to identify small molecule agonists of the TGF-beta/Smad signaling pathway (AID 1346859; active = well fitted activation curve with a large enough effect in the signal ratio in the repeat runs, not every such curve was filed as active; the % refers to the signal ratio; note: series mostly up to about 77 µM)
Method in brief: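 Stable Smad binding element-beta-lactamase HEK 293T cells; 5 hr compound exposure at 37 C under 5% CO2; 2 hr room-temperature substrate step; fluorescence excited at 405 nm, collected at 460 nm and 530 nm.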

[17] = molecular target: Estrogen receptor beta (Homo sapiens) (UniProt Q92731); experiment: qHTS assay to identify small molecule agonists of the estrogen receptor beta (ER-beta) signaling pathway (AID 1259377; active = well fitted activation curve with a large enough effect in the signal ratio in the repeat runs, not every such curve was filed as active; the % refers to the signal ratio)
Chain of Estrogen receptor beta (Homo sapiens) (Q92731 whole entry, looked up): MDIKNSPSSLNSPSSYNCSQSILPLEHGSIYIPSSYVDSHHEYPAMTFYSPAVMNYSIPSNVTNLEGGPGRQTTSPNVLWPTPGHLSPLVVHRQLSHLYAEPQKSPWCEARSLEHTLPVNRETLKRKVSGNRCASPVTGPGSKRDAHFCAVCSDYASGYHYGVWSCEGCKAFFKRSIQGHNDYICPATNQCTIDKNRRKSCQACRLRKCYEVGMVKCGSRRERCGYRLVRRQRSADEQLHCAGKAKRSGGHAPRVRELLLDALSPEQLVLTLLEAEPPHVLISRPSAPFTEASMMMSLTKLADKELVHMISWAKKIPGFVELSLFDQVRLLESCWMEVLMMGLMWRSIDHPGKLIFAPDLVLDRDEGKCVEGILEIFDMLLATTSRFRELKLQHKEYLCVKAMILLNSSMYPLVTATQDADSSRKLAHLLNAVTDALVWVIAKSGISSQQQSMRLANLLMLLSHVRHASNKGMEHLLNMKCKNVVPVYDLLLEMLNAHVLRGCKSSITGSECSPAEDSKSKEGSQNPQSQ
Method in brief: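 In HEK293T cells bearing a UAS-beta-lactamase reporter under ER-beta control, DMSO-delivered compounds were incubated for 16 hr at 37C. Activity was detected as fluorescence 2 hours after LiveBLAzer B/G FRET substrate addition.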

Measured: Potency

OC1C(O)C(O)C(O)C(O)C1O (stereo not drawn)
inactive: [1] | [2] | [3] | [4] | [5] | [6] | [7] | [8] | [9] | [10] | [11] | [12] | [13] | [14] | [15] | [16]

Cc1ccc2ncccc2c1
inactive: [1] | [2] | [3] | [4] | [5] | [6] | [7] | [8] | [9] | [10] | [11] | [12] | [13] | [14] | [15] | [16]

O=C(O)CCCCCCCCC(=O)O
inactive: [1] | [2] | [4] | [5] | [7] | [8] | [9] | [10] | [11] | [12] | [13] | [14] | [15] | [16]

NCCCCCCN
inactive: [1] | [2] | [4] | [5] | [8] | [9] | [10] | [11] | [12] | [13] | [14] | [15] | [16]

CC(C)CCCCCCCOC(=O)CCCCC(=O)OCCCCCCCC(C)C
inactive: [1] | [2] | [4] | [5] | [7] | [8] | [9] | [10] | [11] | [12] | [13] | [14] | [15] | [16]

CCCCOC(=O)c1ccc(N)cc1
inactive: [1] | [2] | [17] | [4] | [5] | [6] | [7] | [8] | [9] | [10] | [12] | [13] | [14] | [15] | [16]

Reference: PubChem BioAssay (Tox21)
